Over roughly 39,000 sequences, “fluorescence intensity (a.u.)” has its median near 4,300; the highest 2% begin near 39,000. This excerpt belongs to a sample that is enriched for the highest values.

This test has as its target T1, OsSMF1 (Oryza sativa, UniProt Q6ZLB0 1-436).
T1 sequence: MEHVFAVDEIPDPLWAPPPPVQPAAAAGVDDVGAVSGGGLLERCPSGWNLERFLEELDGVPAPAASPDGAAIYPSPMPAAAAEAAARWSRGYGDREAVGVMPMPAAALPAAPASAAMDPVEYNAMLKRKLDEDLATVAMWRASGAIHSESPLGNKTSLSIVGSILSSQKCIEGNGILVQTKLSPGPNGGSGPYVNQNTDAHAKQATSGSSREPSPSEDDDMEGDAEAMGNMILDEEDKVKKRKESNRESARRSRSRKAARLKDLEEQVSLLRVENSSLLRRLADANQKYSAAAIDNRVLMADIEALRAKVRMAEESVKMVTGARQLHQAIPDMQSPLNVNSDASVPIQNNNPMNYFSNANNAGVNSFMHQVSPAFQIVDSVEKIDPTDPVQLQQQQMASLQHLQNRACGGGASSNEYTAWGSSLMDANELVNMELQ
Kind of test: protein-binding microarray (RPBM); PBS, 2% BSA, 51.3 ng/ul salmon testes DNA, 50 uM zinc acetate, 200 nM TF, 25 C, 1 h; high values mean tight binding. As to conditions: protein: recombinant; tags: N-terminal polyhistidine and DsRed monomer fusion (pET32a); chain copies: 2; label: CyDye5-dUTP incorporated in the synthesized complementary strand; 3' TTTTT single-stranded linker to array surface; dsDNA, one strand shown. The essentials:
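Transcription factors, each fused N-terminally to a polyhistidine tag and DsRed, were expressed in E. coli BL21-CodonPlus and purified on Ni–NTA. A custom Agilent array was made double-stranded by primer extension with Cy5-dUTP and blocked with 2% BSA. It was incubated with 200 nM protein in PBS, 2% BSA, salmon testes DNA and 50 µM zinc acetate at 25 °C for 1 h, then washed. The binding signal is per-feature fluorescence intensity (arbitrary units) read on an Axon 4000B scanner.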
On to “TATGCCAAAGAGAAGCCTCGTCAGCCATCCCTTTGGCCACCGGAGTCACCTAGTGCAG”, for which the binding signal is 7800 fluorescence intensity (a.u.).

In the case of “GAGCAGCCAGCTCGCCAAGCCTAGCCATTCTTGATCTCTTCGGAGTCACCTAGTGCAG”, the binding signal is 3280 fluorescence intensity (a.u.).

Regarding “CGAAGTCGTGCTGCGCTCCGACTCAGCTGCATCGTCACTCCGGAGTCACCTAGTGCAG”, the binding signal is 5960 fluorescence intensity (a.u.).

On to “GTCCATCGGATCGGGAGCGCGCGGCGAGGCAGGCGGGGTCCGGAGTCACCTAGTGCAG”, for which the binding signal is 44300 fluorescence intensity (a.u.).

Regarding “ACCCAACGGTGATGATGTCAGCTGACGTGGCGCCCCGGAGCGGAGTCACCTAGTGCAG”, the binding signal is 40500 fluorescence intensity (a.u.).

As to “CAGGGCAGCGGCAGGTGGGGAGGAGGCCGGCGGGTCGGCGCGGAGTCACCTAGTGCAG”, the binding signal was 3470 fluorescence intensity (a.u.).

Take “CTGCCGGTGGACGGCGGCGGAGAGCTGACTAGCCGAGCCGCGGAGTCACCTAGTGCAG”: the binding signal was 3520 fluorescence intensity (a.u.).

For “GCGGAGGCCGCCGGCTGACGTGGCTCCCAACGGCCGGGAGCGGAGTCACCTAGTGCAG”, the binding signal is 21200 fluorescence intensity (a.u.).

On to “GAGGAAGAACCTTACGCTCAAACGAAACGGAACCAGTAGGCGGAGTCACCTAGTGCAG”, for which the binding signal is 55100 fluorescence intensity (a.u.).

Consider “ACTCGTGGAGCCGGTGATGACGTGCCCAAGCTAGAGACAGCGGAGTCACCTAGTGCAG”, for which the binding signal is 7230 fluorescence intensity (a.u.).

Turning to “GAGCCGAGACTGAGAGAGAGATCGGCGCCGGCTGTGAACGCGGAGTCACCTAGTGCAG”, the binding signal is 48100 fluorescence intensity (a.u.).

Turning to “AAGAGGGAGGGGAGGGTTCGCGAACCAGTAGAAAACGGCTCGGAGTCACCTAGTGCAG”, the binding signal was 3390 fluorescence intensity (a.u.).

“CAGCAGCAACGAAATCAGAACGAGGCGCAGGAAGAAGAAACGGAGTCACCTAGTGCAG”: the binding signal was 28000 fluorescence intensity (a.u.).

Regarding “TCGGGTGAGCGAGTGAGTGGGCGAGGAGGCGCGGCGGCGGCGGAGTCACCTAGTGCAG”, the binding signal is 3800 fluorescence intensity (a.u.).

In the case of “TCGGCCGTCGGATCGCGCGCGAAACGCTGTGATGTGCTGGCGGAGTCACCTAGTGCAG”, the binding signal is 4480 fluorescence intensity (a.u.).

In the case of “GGATTGGCGACTCGACGTTGACAACATGACATATGAGGTACGGAGTCACCTAGTGCAG”, the binding signal is 4210 fluorescence intensity (a.u.).

For the sequence “GCTGCTCTCTCTCTCTCTCTCTCCCATCTCGTCCTCGCTTCGGAGTCACCTAGTGCAG”, the binding signal was 19400 fluorescence intensity (a.u.).

With “TCCACCTGGGTTCAAATCCTAGATTTGACACGGGTGCTCGCGGAGTCACCTAGTGCAG”, the binding signal is 4830 fluorescence intensity (a.u.).

“ATAGCATCCTGTACACTCAAGTCATCCCTGACACACACACCGGAGTCACCTAGTGCAG”: the binding signal is 3850 fluorescence intensity (a.u.).

In the case of “GGGCCAATCTAGTTGTCAACTTCTACTACTGCTAGGAGGACGGAGTCACCTAGTGCAG”, the binding signal was 3410 fluorescence intensity (a.u.).

On to “GCTCGCCGGCCTCACCCTCAATACATGGTGATTCATCCGGCGGAGTCACCTAGTGCAG”, for which the binding signal was 3660 fluorescence intensity (a.u.).

With “TGAATCCACAGCCACGCCACGCGGCCCATGCCTACGCCTCCGGAGTCACCTAGTGCAG”, the binding signal is 4000 fluorescence intensity (a.u.).

With “CCTTGCCGCCGGCCAATTTATTGACTCACCGAGAAGTTTGCGGAGTCACCTAGTGCAG”, the binding signal is 5600 fluorescence intensity (a.u.).

“TGTGACCCATTCTAATACAATAAATCTGGACATGTGTACTCGGAGTCACCTAGTGCAG”: the binding signal was 3630 fluorescence intensity (a.u.).

Turning to “GCCTTCCGTTCCGCTCCTCTACCGCCGCGTCAAGATTCCCCGGAGTCACCTAGTGCAG”, the binding signal was 4950 fluorescence intensity (a.u.).

For “TGCGCCGCCGCCGCCGCCGCCGCTGCGGCGTGCATCCGCCCGGAGTCACCTAGTGCAG”, the binding signal is 37400 fluorescence intensity (a.u.).

Regarding “TTTCCGCTATCGCGGTGCGCGCGGAAGGCCCCGCTGCGGCCGGAGTCACCTAGTGCAG”, the binding signal was 39200 fluorescence intensity (a.u.).

For the sequence “CGCCGCCGGCCGCGCCGCCGCTGCCGCCGTCGCCCCGCGCCGGAGTCACCTAGTGCAG”, the binding signal is 3450 fluorescence intensity (a.u.).

As for “ATCTCTAAACACCAAATTTGACACCGATCCACGTGCACACCGGAGTCACCTAGTGCAG”, the binding signal was 7210 fluorescence intensity (a.u.).

Turning to “GACCAAGATGACAAAGATTACTATTATACTGATGATAACCCGGAGTCACCTAGTGCAG”, the binding signal is 34100 fluorescence intensity (a.u.).

As to “AAGTCTGCAGTTGCACTGGGAGTTGACAAAGAAGATGACGCGGAGTCACCTAGTGCAG”, the binding signal was 3550 fluorescence intensity (a.u.).

With “GCCATTGATGACAAAGACAACCTGGAAGATTACTGTTGCACGGAGTCACCTAGTGCAG”, the binding signal is 64300 fluorescence intensity (a.u.).

On to “GTCCTCATCCTAGGTAAAATAACCACGTCATCTCACAGGTCGGAGTCACCTAGTGCAG”, for which the binding signal was 20700 fluorescence intensity (a.u.).

Turning to “GCTAGCGCGCATTGACCAAGATCCGATTTGTATGCTAGTGCGGAGTCACCTAGTGCAG”, the binding signal was 4060 fluorescence intensity (a.u.).

For “CCGAGAGAAAGAGAGCAAGAGAGAGAGACGGGCTCAAGAGCGGAGTCACCTAGTGCAG”, the binding signal is 4560 fluorescence intensity (a.u.).

With “GCAGAGGCGGCGAGGCTCGGCTTCTTCTCGAACGGCGCCGCGGAGTCACCTAGTGCAG”, the binding signal was 27600 fluorescence intensity (a.u.).

Turning to “GAGCAGAAAGACGCGGCTTCTCGAGAGTTCCAAGTTCCAACGGAGTCACCTAGTGCAG”, the binding signal was 45200 fluorescence intensity (a.u.).

For the sequence “CGATGAGCACCGCAGCGATTGACATATTGCAATATCGTTCCGGAGTCACCTAGTGCAG”, the binding signal is 3550 fluorescence intensity (a.u.).

For the sequence “ACGTACGTGTGCGTATCCGACAAGTCCCACGACGTGGCAACGGAGTCACCTAGTGCAG”, the binding signal is 4960 fluorescence intensity (a.u.).

In the case of “TTTTACATGATTGGATGACAAAGCCTATTTCGTTTTGTTGCGGAGTCACCTAGTGCAG”, the binding signal was 5400 fluorescence intensity (a.u.).

For the sequence “TATTTGGTTTTGTAGGGGTTGGTTTGGGAAAATTGGAAAGCGGAGTCACCTAGTGCAG”, the binding signal is 4240 fluorescence intensity (a.u.).

As to “AAATCAGGAAATGAAAAGCTAGGGTTTTAGGTATTGTAATCGGAGTCACCTAGTGCAG”, the binding signal is 40800 fluorescence intensity (a.u.).
